According to PMC11062922 (Nature Chemical Biology, 2023):
Read-outs that look alike come from different tables or passages of the source.

Experiments:
AAK1 = tested on: AAK1; design: species or system human, MV4-11 + K-562 + COLO205 + SK-N-BE2 + OVCAR-8; settings: read-out: apparent Kd, n = 1
BMP2K = tested on: BMP2K; design: species or system human, MV4-11 + K-562 + COLO205 + SK-N-BE2 + OVCAR-8; settings: read-out: apparent Kd, n = 1
CLK1 = tested on: CLK1; design: species or system human, MV4-11 + K-562 + COLO205 + SK-N-BE2 + OVCAR-8; settings: read-out: apparent Kd, n = 1
CLK4 = tested on: CLK4; design: species or system human, MV4-11 + K-562 + COLO205 + SK-N-BE2 + OVCAR-8; settings: read-out: apparent Kd, n = 1
MELK = tested on: MELK; design: species or system human, MV4-11 + K-562 + COLO205 + SK-N-BE2 + OVCAR-8; settings: read-out: apparent Kd; compound concentrations:100 nM and 1000 nM (sheet 'Samples'); n = 1
Q6ZSR9 = Q6ZSR9 (human, UniProt Q6ZSR9); design: species or system MV4-11 + K-562 + COLO205 + SK-N-BE2 + OVCAR-8; settings: read-out: apparent Kd, n = 1
NUAK1 = tested on: NUAK1; design: species or system human, MV4-11 + K-562 + COLO205 + SK-N-BE2 + OVCAR-8; settings: read-out: apparent Kd; compound concentrations:100 nM and 1000 nM (sheet 'Samples'); n = 1
GAK = tested on: GAK; design: species or system human, MV4-11 + K-562 + COLO205 + SK-N-BE2 + OVCAR-8; settings: read-out: apparent Kd, compound concentrations: 100 nM and 1000 nM (sheet 'Samples'), n = 1
GSK3A = tested on: GSK3A; design: species or system human, MV4-11 + K-562 + COLO205 + SK-N-BE2 + OVCAR-8; settings: read-out: apparent Kd, n = 1
GSK3B = tested on: GSK3B; design: species or system human, MV4-11 + K-562 + COLO205 + SK-N-BE2 + OVCAR-8; settings: read-out: apparent Kd, compound concentrations: 100 nM and 1000 nM (sheet 'Samples'), n = 1
PRKAG1 = tested on: PRKAG1; design: species or system human, MV4-11 + K-562 + COLO205 + SK-N-BE2 + OVCAR-8; settings: read-out: apparent Kd, compound concentrations: 100 nM and 1000 nM (sheet 'Samples'), n = 1
CSNK2A1;CSNK2A3 = tested on: CSNK2A1;CSNK2A3; design: species or system human, MV4-11 + K-562 + COLO205 + SK-N-BE2 + OVCAR-8; settings: read-out: apparent Kd; compound concentrations: 100 nM and 1000 nM (sheet 'Samples'), CATDS: 0.166165421111277; n = 1
CSNK2A2 = tested on: CSNK2A2; design: species or system human, MV4-11 + K-562 + COLO205 + SK-N-BE2 + OVCAR-8; settings: read-out: apparent Kd; compound concentrations: 100 nM and 1000 nM (sheet 'Samples'), CATDS: 0.20425555691522501; n = 1
PKN1 = tested on: PKN1; design: species or system human, MV4-11 + K-562 + COLO205 + SK-N-BE2 + OVCAR-8; settings: read-out: apparent Kd, n = 1
PKN3 = tested on: PKN3; design: species or system human, MV4-11 + K-562 + COLO205 + SK-N-BE2 + OVCAR-8; settings: read-out: apparent Kd; compound concentrations:100 nM and 1000 nM (sheet 'Samples'); n = 1
PAK4 = tested on: PAK4; design: species or system human, MV4-11 + K-562 + COLO205 + SK-N-BE2 + OVCAR-8; settings: read-out: apparent Kd; compound concentrations: 100 nM and 1000 nM (sheet 'Samples'), CATDS: 0.130749402221499; n = 1
FLT4 = tested on: FLT4; design: species or system human, MV4-11 + K-562 + COLO205 + SK-N-BE2 + OVCAR-8; settings: read-out: apparent Kd; compound concentrations: 100 nM and 1000 nM (sheet 'Samples'), CATDS: 8.0295198966638101E-2; n = 1
[1] = compound concentrations:100 nM and 1000 nM (sheet 'Samples')

Q6ZSR9, sequence (Q6ZSR9 whole entry, looked up): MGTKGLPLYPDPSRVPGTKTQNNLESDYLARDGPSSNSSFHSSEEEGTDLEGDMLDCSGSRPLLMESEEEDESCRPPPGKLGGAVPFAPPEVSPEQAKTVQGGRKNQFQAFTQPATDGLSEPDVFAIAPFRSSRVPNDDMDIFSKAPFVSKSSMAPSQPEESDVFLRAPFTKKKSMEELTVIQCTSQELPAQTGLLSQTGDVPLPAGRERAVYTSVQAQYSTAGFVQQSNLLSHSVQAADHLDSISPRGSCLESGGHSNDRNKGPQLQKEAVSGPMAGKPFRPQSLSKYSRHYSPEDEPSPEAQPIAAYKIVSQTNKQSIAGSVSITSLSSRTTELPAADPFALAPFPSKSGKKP

**Q.** Which potency estimated from few doses (AAK1; [1]) does the source give for `Nc1nccc(-c2ccc3c(N)n[nH]c3c2)n1` [GSK1034945A] here?
**A.** 194 nM

**Q.** What about the potency estimated from few doses (BMP2K; [1]) of the same compound?
**A.** 194 nM

**Q.** What about the potency estimated from few doses (CLK1; [1]) of the same compound?
**A.** 35.4 nM

**Q.** What about the potency estimated from few doses (CLK4; [1]) of the same compound?
**A.** 25 nM

**Q.** And the potency estimated from few doses (MELK)?
**A.** 828 nM

**Q.** And the potency estimated from few doses (Q6ZSR9; [1])?
**A.** 225 nM

**Q.** How did the potency estimated from few doses (AAK1; [1]) turn out when `Cc1cc(NC(=O)c2cccc(NC(=O)/C=C/CN(C)C)c2)ccc1Nc1nccc(-c2cccnc2)n1` [JNK-IN-7] was run?
**A.** 1000 nM

**Q.** And the potency estimated from few doses (BMP2K; [1])?
**A.** 1330 nM

**Q.** What about the potency estimated from few doses (CLK4; [1]) of the same compound?
**A.** 1630 nM

**Q.** What about the potency estimated from few doses (MELK) of the same compound?
**A.** 2110 nM

**Q.** What about the potency estimated from few doses (NUAK1) of the same compound?
**A.** 688 nM

**Q.** And the potency estimated from few doses (Q6ZSR9; [1])?
**A.** 883 nM

**Q.** How did the potency estimated from few doses (AAK1; compound concentrations: 100 nM and 1000 nM (sheet 'Samples'), CATDS: 4.14189738717365E-2) turn out when `COc1ccc(Nc2nccc(NCCNC(=O)Nc3cc(C)ccc3C)n2)cc1` [GSK1379899A] was run?
**A.** 1930 nM

**Q.** And the potency estimated from few doses (GAK; CATDS: 4.9044286773088197E-2)?
**A.** 1220 nM

**Q.** And the potency estimated from few doses (GSK3A; compound concentrations: 100 nM and 1000 nM (sheet 'Samples'), CATDS: 0.21656856359749399)?
**A.** 102 nM

**Q.** And the potency estimated from few doses (GSK3B; CATDS: 4.8399492982865999E-2)?
**A.** 1260 nM

**Q.** And the potency estimated from few doses (PRKAG1; CATDS: 5.18818459595803E-2)?
**A.** 1070 nM

**Q.** How did the potency estimated from few doses (AAK1; compound concentrations: 100 nM and 1000 nM (sheet 'Samples'), CATDS: 7.0672381673146406E-2) turn out when `O=C1N=C(NCCc2ccccc2Cl)S/C1=C\c1ccc2ncccc2c1` [RO4498484-000] was run?
**A.** 1000 nM

**Q.** And the potency estimated from few doses (CLK1; compound concentrations: 100 nM and 1000 nM (sheet 'Samples'), CATDS: 0.163722912511999)?
**A.** 151 nM

**Q.** What about the potency estimated from few doses (CLK4; compound concentrations: 100 nM and 1000 nM (sheet 'Samples'), CATDS: 0.193469538942661) of the same compound?
**A.** 114 nM

**Q.** What about the potency estimated from few doses (CSNK2A1;CSNK2A3) of the same compound?
**A.** 147 nM

**Q.** And the potency estimated from few doses (CSNK2A2)?
**A.** 105 nM

**Q.** What about the potency estimated from few doses (GAK; CATDS: 6.92626012786898E-2) of the same compound?
**A.** 1060 nM

**Q.** And the potency estimated from few doses (Q6ZSR9; compound concentrations: 100 nM and 1000 nM (sheet 'Samples'), CATDS: 7.2207205601376195E-2)?
**A.** 937 nM

**Q.** `Cl.Cl.NCC(NC(=O)c1cc(-c2ccnc3[nH]ccc23)cs1)c1ccccc1.NCC(NC(=O)c1cc(-c2ccnc3[nH]ccc23)cs1)c1ccccc1` (stereo not drawn) [GSK1229959A] was tested. Which potency estimated from few doses (AAK1; compound concentrations: 100 nM and 1000 nM (sheet 'Samples'), CATDS: 3.6384638335370603E-2) did it give?
**A.** 79.6 nM

**Q.** What about the potency estimated from few doses (BMP2K; compound concentrations: 100 nM and 1000 nM (sheet 'Samples'), CATDS: 3.4118166315235399E-2) of the same compound?
**A.** 97.1 nM

**Q.** What about the potency estimated from few doses (CLK4; compound concentrations: 100 nM and 1000 nM (sheet 'Samples'), CATDS: 1.8316449367944E-2) of the same compound?
**A.** 1240 nM

**Q.** And the potency estimated from few doses (GAK; CATDS: 3.7046569699604799E-2)?
**A.** 75.5 nM

**Q.** What about the potency estimated from few doses (GSK3B; CATDS: 1.8491508517635601E-2) of the same compound?
**A.** 1170 nM

**Q.** What about the potency estimated from few doses (PKN1; compound concentrations: 100 nM and 1000 nM (sheet 'Samples'), CATDS: 2.9664861147502199E-2) of the same compound?
**A.** 155 nM

**Q.** What about the potency estimated from few doses (PRKAG1; CATDS: 1.9025331184012301E-2) of the same compound?
**A.** 1010 nM

**Q.** What about the potency estimated from few doses (Q6ZSR9; compound concentrations: 100 nM and 1000 nM (sheet 'Samples'), CATDS: 3.4885156977357598E-2) of the same compound?
**A.** 90.6 nM

**Q.** Which results are given for `CCn1c(-c2nonc2N)nc2cncc(C(=O)N3CC[C@H](N)C3)c21.Cl` [SB-772077-B]?
**A.** potency estimated from few doses (AAK1; [1]): 1700 nM; potency estimated from few doses (GSK3A; [1]): 1100 nM; potency estimated from few doses (PKN1; [1]): 484 nM; potency estimated from few doses (PKN3): 1710 nM; potency estimated from few doses (Q6ZSR9; [1]): 1880 nM

**Q.** With `Cn1cc(C=C2C(=O)Nc3cccnc32)c2ccccc21` [GW441756X] as the compound, how does the potency estimated from few doses (AAK1; compound concentrations: 100 nM and 1000 nM (sheet 'Samples'), CATDS: 0.22645425815754) read?
**A.** 1250 nM

**Q.** What about the potency estimated from few doses (BMP2K; compound concentrations: 100 nM and 1000 nM (sheet 'Samples'), CATDS: 0.330795354292378) of the same compound?
**A.** 609 nM

**Q.** And the potency estimated from few doses (Q6ZSR9; compound concentrations: 100 nM and 1000 nM (sheet 'Samples'), CATDS: 0.24113419116187701)?
**A.** 1090 nM

**Q.** What does the source list for `COc1cccc(C2=C(c3c(C)n(C)c4ccccc34)C(=O)NC2=O)c1` [RO3300167-000]?
**A.** potency estimated from few doses (AAK1; compound concentrations: 100 nM and 1000 nM (sheet 'Samples'), CATDS: 7.9667560611670199E-2): 1520 nM; potency estimated from few doses (PAK4): 582 nM; potency estimated from few doses (Q6ZSR9; compound concentrations: 100 nM and 1000 nM (sheet 'Samples'), CATDS: 7.9945675311768105E-2): 1510 nM

**Q.** How did the potency estimated from few doses (AAK1; compound concentrations: 100 nM and 1000 nM (sheet 'Samples'), CATDS: 0.12685242970353799) turn out when `COc1cc2ncn(-c3cc(OCc4ccccc4S(C)(=O)=O)c(C#N)s3)c2cc1OC` [GSK319347A] was run?
**A.** 621 nM

**Q.** And the potency estimated from few doses (BMP2K; compound concentrations: 100 nM and 1000 nM (sheet 'Samples'), CATDS: 0.286498522791794)?
**A.** 177 nM

**Q.** And the potency estimated from few doses (FLT4)?
**A.** 1720 nM

**Q.** What about the potency estimated from few doses (GAK; CATDS: 8.54645100662135E-2) of the same compound?
**A.** 1450 nM

**Q.** And the potency estimated from few doses (Q6ZSR9; compound concentrations: 100 nM and 1000 nM (sheet 'Samples'), CATDS: 0.124049531101547)?
**A.** 647 nM

**Q.** Which results are given for `COc1cc[nH]c1/C=C1\C(=O)Nc2ccc(F)c(I)c21` [RO0281567-000]?
**A.** potency estimated from few doses (AAK1; compound concentrations: 100 nM and 1000 nM (sheet 'Samples'), CATDS: 0.16412118246726901): 568 nM; potency estimated from few doses (BMP2K; compound concentrations: 100 nM and 1000 nM (sheet 'Samples'), CATDS: 0.232255536891084): 309 nM; potency estimated from few doses (GSK3A; compound concentrations: 100 nM and 1000 nM (sheet 'Samples'), CATDS: 0.11117571470946799): 1460 nM; potency estimated from few doses (Q6ZSR9; compound concentrations: 100 nM and 1000 nM (sheet 'Samples'), CATDS: 0.16614751317759599): 555 nM

**Q.** How did the potency estimated from few doses (AAK1; [1]) turn out when `CN(C)C(=O)/C(C#N)=C/c1ccc(-c2nc3cnc4[nH]ccc4c3n2C2CCCCC2)o1` [FM-381] was run?
**A.** 1820 nM

**Q.** What about the potency estimated from few doses (BMP2K; [1]) of the same compound?
**A.** 1050 nM

**Q.** And the potency estimated from few doses (NUAK1)?
**A.** 566 nM

**Q.** What about the potency estimated from few doses (Q6ZSR9; [1]) of the same compound?
**A.** 1760 nM

**Q.** What does the source list for `NS(=O)(=O)c1ccc(N/N=C2\C(=O)Nc3ccc(-c4cnco4)cc32)cc1` [GW276655_KCGS]?
**A.** potency estimated from few doses (AAK1; [1]): 1180 nM; potency estimated from few doses (BMP2K; [1]): 518 nM; potency estimated from few doses (Q6ZSR9; [1]): 782 nM

**Q.** With `Nc1nc(-c2ccc3c(N)n[nH]c3c2)cc(N2CCCCC2)n1` [GSK2228768A] as the compound, how does the potency estimated from few doses (AAK1; [1]) read?
**A.** 749 nM
